PubChem BioAssay AID1159580 (chemical genetic matrix, 2015)
Out of some 5,500 compounds screened, about 2,000 (36%) were called active. About 18% were inconclusive and are not listed. This is one part of the list. A number with no mark means an inactive call. Cut-off read from the data, not from the text of the source: active = normalized growth mostly below about 0.91 (no sharp cut-off); inconclusive = no clear call, values can overlap the other calls; inactive = mostly above about 0.92.

Experiment: chemical genetic growth profiling, strain panel (AID 1159580);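 note: tested at 20 µM; growth read once vehicle control cultures reached saturation at 30 °C; 1 = growth at the plate median or of vehicle wells; lower values mean less growth of the strain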
Conditions: S. cerevisiae deletion strains, growth OD
[1] = locus YDL101C, strain DUN1, active compounds read low
[2] = locus YHR030C, strain SLT2, active compounds read low

## O=C(Nc1ccc(Cl)cc1Cl)c1cnccn1
Locus YAL013W, strain DEP1, active compounds read low
  normalized growth: 0.943
Locus YBR229C, strain ROT2, active compounds read low
  normalized growth: 0.963
Locus YCL061C, strain MRC1, active compounds read low
  normalized growth: 0.98
[1]
  normalized growth: 0.982
Locus YDL134C, strain PPH21, active compounds read low
  normalized growth: 0.989
Locus YDR150W, strain NUM1, active compounds read low
  normalized growth: 0.989
Locus YEL061C, strain CIN8, active compounds read low
  normalized growth: 0.95
Locus YGR078C, strain PAC10, active compounds read low
  normalized growth: 0.991
[2]
  normalized growth: 0.606 (active)
Locus YHR087W, strain rtc3, active compounds read low
  normalized growth: 0.973
Locus YJR043C, strain POL32, active compounds read low
  normalized growth: 1.01
Locus YJR075W, strain HOC1, active compounds read low
  normalized growth: 1.01
Locus YKL190W, strain CNB1, active compounds read low
  normalized growth: 0.862 (active)
Locus YLR039C, strain RIC1, active compounds read low
  normalized growth: 0.788 (active)
Locus YLR058C, strain SHM2 (second series), active compounds read low
  normalized growth: 0.975
Locus YLR085C, strain ARP6, active compounds read low
  normalized growth: 0.656 (active)
Locus YLR262C, strain YPT6, active compounds read low
  normalized growth: 0.87
Locus YML094W, strain GIM5, active compounds read low
  normalized growth: 0.91
Locus YMR219W, strain ESC1, active compounds read low
  normalized growth: 0.99
Locus YMR263W, strain SAP30, active compounds read low
  normalized growth: 0.966
Locus YNL153C, strain GIM3, active compounds read low
  normalized growth: 0.98
Locus YNL298W, strain CLA4 (second series), active compounds read low
  normalized growth: 0.911
Locus YNL322C, strain KRE1, active compounds read low
  normalized growth: 0.986
Locus YNR030W, strain Alg12, active compounds read low
  normalized growth: 0.94
Locus YOL006C, strain TOP1, active compounds read low
  normalized growth: 0.773
Locus YPL055C, strain LGE1, active compounds read low
  normalized growth: 0.9
Locus YPL241C, strain CIN2, active compounds read low
  normalized growth: 0.9
Locus YPR135W, strain CTF4, active compounds read low
  normalized growth: 0.768

## O=C(Nc1ccc(Cl)cc1Cl)c1cnccc1C(F)(F)F
Locus YAR019C, strain CDC15, active compounds read low
  normalized growth: 0.978
Locus YBL105C, strain PKC1, active compounds read low
  normalized growth: 0.976
Locus YBR135W, strain CKS1, active compounds read low
  normalized growth: 0.981
Locus YBR136W, strain MEC1, active compounds read low
  normalized growth: 0.971
Locus YBR160W, strain CDC28, active compounds read low
  normalized growth: 0.974
Locus YDL017W, strain CDC7, active compounds read low
  normalized growth: 0.984
Locus YDL028C, strain MPS1, active compounds read low
  normalized growth: 0.976
[1]
  normalized growth: 0.964
Locus YDL108W, strain KIN28, active compounds read low
  normalized growth: 0.97
Locus YDL132W, strain cdc53, active compounds read low
  normalized growth: 0.972
Locus YDL214C, strain PRR2, active compounds read low
  normalized growth: 0.987
Locus YDR052C, strain DBF4, active compounds read low
  normalized growth: 0.977
Locus YDR054C, strain cdc34, active compounds read low
  normalized growth: 0.977
Locus YDR226W, strain ADK1, active compounds read low
  normalized growth: 0.976
Locus YDR477W, strain SNF1, active compounds read low
  normalized growth: 0.981
Locus YER123W, strain YCK3, active compounds read low
  normalized growth: 0.958
Locus YER133W, strain GLC7, active compounds read low
  normalized growth: 0.976
Locus YFL009W, strain cdc4, active compounds read low
  normalized growth: 0.971
Locus YFL029C, strain CAK1, active compounds read low
  normalized growth: 0.975
Locus YFR003C, strain YPI1, active compounds read low
  normalized growth: 0.977
Locus YFR019W, strain FAB1, active compounds read low
  normalized growth: 0.98
Locus YFR028C, strain CDC14, active compounds read low
  normalized growth: 0.97
Locus YGR040W, strain KSS1, active compounds read low
  normalized growth: 0.977
Locus YGR052W, strain FMP48, active compounds read low
  normalized growth: 1.13
Locus YGR092W, strain DBF2, active compounds read low
  normalized growth: 0.998
[2]
  normalized growth: 1.15
Locus YHR079C, strain IRE1, active compounds read low
  normalized growth: 1.09
Locus YHR082C, strain KSP1, active compounds read low
  normalized growth: 1.11
Locus YHR205W, strain SCH9, active compounds read low
  normalized growth: 0.974
Locus YIL147C, strain SLN1, active compounds read low
  normalized growth: 0.971
Locus YJL095W, strain BCK1, active compounds read low
  normalized growth: 1.14
Locus YJL128C, strain PBS2, active compounds read low
  normalized growth: 0.935
Locus YJL157C, strain FAR1, active compounds read low
  normalized growth: 0.973
Locus YJR016C, strain ILV3, active compounds read low
  normalized growth: 0.976
Locus YJR066W, strain TOR1 (second series), active compounds read low
  normalized growth: 1
Locus YJR066W, strain TOR1, active compounds read low
  normalized growth: 1.12
Locus YKL048C, strain ELM1, active compounds read low
  normalized growth: 0.974
Locus YKL067W, strain YNK1, active compounds read low
  normalized growth: 0.981
Locus YKL101W, strain HSL1, active compounds read low
  normalized growth: 0.986
Locus YKL193C, strain SDS22, active compounds read low
  normalized growth: 0.967
Locus YKL203C, strain TOR2, active compounds read low
  normalized growth: 1.05
Locus YLR113W, strain HOG1, active compounds read low
  normalized growth: 1.05
Locus YLR133W, strain CKI1, active compounds read low
  normalized growth: 0.988
Locus YLR403W, strain SFP1, active compounds read low
  normalized growth: 0.967
Locus YML070W, strain DAK1, active compounds read low
  normalized growth: 0.98
Locus YMR001C, strain CDC5, active compounds read low
  normalized growth: 0.972
Locus YMR205C, strain PFK2 (second series), active compounds read low
  normalized growth: 0.993
Locus YMR277W, strain FCP1, active compounds read low
  normalized growth: 0.962
Locus YNL006W, strain LST8, active compounds read low
  normalized growth: 0.973
Locus YNL020C, strain ARK1, active compounds read low
  normalized growth: 0.989
Locus YNL161W, strain CBK1, active compounds read low
  normalized growth: 0.974
Locus YNL183C, strain NPR1, active compounds read low
  normalized growth: 1.1
Locus YNL207W, strain RIO2, active compounds read low
  normalized growth: 0.976
Locus YNL222W, strain SSU72, active compounds read low
  normalized growth: 0.976
Locus YNL307C, strain MCK1 (second series), active compounds read low
  normalized growth: 0.988
Locus YOL078W, strain AVO1, active compounds read low
  normalized growth: 0.975
Locus YOL136C, strain PFK27, active compounds read low
  normalized growth: 0.982
Locus YOR061W, strain CKA2, active compounds read low
  normalized growth: 0.99
Locus YOR119C, strain RIO1, active compounds read low
  normalized growth: 1.01
Locus YOR231W, strain MKK1, active compounds read low
  normalized growth: 1.1
Locus YOR329C, strain SCD5, active compounds read low
  normalized growth: 0.975
Locus YPL031C, strain PHO85, active compounds read low
  normalized growth: 0.977
Locus YPL153C, strain RAD53, active compounds read low
  normalized growth: 0.99
Locus YPL204W, strain HRR25, active compounds read low
  normalized growth: 0.976
Locus YPL209C, strain IPL1, active compounds read low
  normalized growth: 0.967
Locus YPL256C, strain CLN2, active compounds read low
  normalized growth: 1.07
Locus YPR025C, strain CCL1, active compounds read low
  normalized growth: 0.976
Locus YPR106W, strain ISR1, active compounds read low
  normalized growth: 0.972
Locus YPR111W, strain DBF20, active compounds read low
  normalized growth: 0.974
Strain NNK1, active compounds read low
  normalized growth: 0.971
Strain TSCII, active compounds read low
  normalized growth: 0.972
